Each structure is given as a SMILES string. “And” between values parts separate entries of the source, which are not always exact repeats. Equal values may be shown once. Results filed as inconclusive are left out. The source made the active and inactive calls. Unless noted, calls come from the whole dose curve.

Experiment [1] concerns the target Peroxisome proliferator-activated receptor gamma (Homo sapiens) (UniProt P37231). Put plainly: qHTS assay for small molecule agonists of peroxisome proliferator-activated receptor gamma signaling (AID 588536; active = well fitted curve in the direction sought with a large enough effect in the signal ratio, with a control signal flat, not every such curve was filed as active; the % refers to the signal ratio;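 note: 0% = DMSO basal wells and 100% = rosiglitazone at 2 µM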). The essentials:
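PPAR-gamma-UAS-bla HEK293 cells in medium with 1% charcoal/dextran-treated FBS were exposed to compounds for 16 h at 37 C. Beta-lactamase activity was read with CCF4 substrate (405 nm excitation, 460/530 nm emission).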

Experiment [2] shares this target. Nature of the experiment: qHTS assay for small molecule antagonists of peroxisome proliferator-activated receptor gamma signaling (AID 588537; active = well fitted inhibition curve with a large enough effect in the signal ratio, with a control signal flat, not every such curve was filed as active; the % refers to the signal ratio; note: potency is the fitted concentration of half-maximal effect). In short, it runs like this:
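Antagonist mode, beta-lactamase reporter in HEK293; charcoal/dextran FBS 1%; 3000 cells/well, 37 C 6-6.5 h; cpd titration + rosiglitazone 50 nM final, 16 h 37 C; CCF4, 2 h RT; 460/530 nm; Hill fit → IC50, efficacy.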
Background: Quantitative high-throughput screening tests each substance at several concentrations.

The target in experiment [3] is Vitamin D3 receptor (Homo sapiens) (UniProt P11473). Put plainly: qHTS assay for small molecule antagonists of vitamin D receptor signaling (AID 588541).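 Note: receptor activated by calcitriol during compound treatment; series mostly up to about 77 µM; % is set by controls: 0 for no effect and ±100 for the full control effect.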 In short, it runs like this: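 Antagonist-mode beta-lactamase reporter assay: HEK293T VDR-UAS-bla cells were exposed to titrated compound alongside 1-alpha,25-dihydroxyvitamin D3 at 3 nM final for 16 h. Values were normalized to the 50 nM agonist control and DMSO basal, with IC50 and efficacy from Hill equation fits.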

For experiment [4] the target is unchanged. Put plainly: qHTS assay for small molecule agonists of vitamin D receptor signaling (AID 588543).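 Note: 0% = DMSO basal and 100% = reference agonist control.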 In short, it runs like this: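 β-lactamase reporter, VDR-UAS-bla HEK293T, agonist mode. Cells plated 5 h at 37 °C, compound titration 16 h at 37 °C, CCF4 dye 2 h RT, ratio 460/530 nm. Hill fit → EC50, efficacy vs 50 nM 1α,25-(OH)2D3.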
Experiment [5] has as its target Thyroid hormone receptor beta (Homo sapiens) (UniProt P10828). Nature of the experiment: qHTS assay for small molecule agonists of thyroid hormone receptor beta signaling (AID 588545). The essentials:
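HEK 293 TR-UAS-bla; agonist mode; 18 hrs, 37 C; CCF4, ex 405/em 460 and 530 nm; norm. T3 10 nM = 100%, DMSO = 0%; Hill fit → EC50, efficacy.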

Experiment [6] in a line: qHTS assay for small molecule antagonists of retinoid X receptor alpha signaling (AID 588546).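 Note: cells stimulated with 9-cis-retinoic acid as agonist; % is set by controls: 0 for no effect and ±100 for the full control effect.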 As to conditions: HEK293T RXRa-UAS-bla, beta-lactamase ratio, antagonist mode; measured here: W530 green channel, cytotoxicity proxy. In short, it runs like this:
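Beta-lactamase reporter inhibition, read as CCF4 fluorescence ratio (ex 405, em 460/530 nm) after 2 h at RT. HEK293T UAS-bla cells, 2500/well, were stimulated with 9-cis-RA at 500 or 100 nM final alongside test compound for 18 h at 37 C.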

A short description of experiment [7]: qHTS assay for small molecule antagonists of peroxisome proliferator-activated receptor delta signaling (AID 588535; active = well fitted inhibition curve with a large enough effect in the signal ratio, with a control signal flat, not every such curve was filed as active; the % refers to the signal ratio;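 for max response: cells co-treated with a PPAR-delta agonist as stimulator during compound exposure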). As to conditions: HEK293T PPARd-UAS-bla, beta-lactamase FRET ratio, 18 h; 460 nm channel. In short, it runs like this:
(§1)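 HEK293T PPAR-delta-UAS-bla cells, 4000/well, 2% charcoal/dextran FBS; 5 h 37 C; cpd titration; 18 h 37 C; CCF4 2 h RT; FI 460/530 nm; Hill fit → IC50, efficacy.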

Experiment [8] deals with Peroxisome proliferator-activated receptor delta (Homo sapiens) (UniProt Q03181). The description is as above. The essentials:
as §1

Experiment [9] is described as follows: qHTS assay for small molecule agonists of retinoid X receptor alpha signaling (AID 588544). As to conditions: HEK293T RXRa-UAS-bla, beta-lactamase reporter, 18 h; 530 nm emission.
In experiment [10] the target is Retinoic acid receptor RXR-alpha (Homo sapiens) (UniProt P19793). The experiment is described as above.
Chain of Retinoic acid receptor RXR-alpha (Homo sapiens) (P19793 whole entry, looked up): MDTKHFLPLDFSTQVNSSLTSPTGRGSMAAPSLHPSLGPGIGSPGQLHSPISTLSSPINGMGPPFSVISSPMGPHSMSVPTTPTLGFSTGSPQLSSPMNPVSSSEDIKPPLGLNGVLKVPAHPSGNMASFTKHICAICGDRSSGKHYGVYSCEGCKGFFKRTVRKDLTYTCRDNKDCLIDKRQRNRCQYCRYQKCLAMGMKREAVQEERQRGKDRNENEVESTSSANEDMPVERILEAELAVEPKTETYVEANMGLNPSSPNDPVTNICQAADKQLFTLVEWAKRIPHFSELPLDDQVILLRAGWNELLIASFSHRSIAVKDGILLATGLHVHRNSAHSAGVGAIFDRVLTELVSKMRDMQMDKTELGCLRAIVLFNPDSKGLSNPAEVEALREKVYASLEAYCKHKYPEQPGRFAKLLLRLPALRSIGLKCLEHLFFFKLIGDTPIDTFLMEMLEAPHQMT

Chain of Thyroid hormone receptor beta (Homo sapiens) (P10828 whole entry, looked up): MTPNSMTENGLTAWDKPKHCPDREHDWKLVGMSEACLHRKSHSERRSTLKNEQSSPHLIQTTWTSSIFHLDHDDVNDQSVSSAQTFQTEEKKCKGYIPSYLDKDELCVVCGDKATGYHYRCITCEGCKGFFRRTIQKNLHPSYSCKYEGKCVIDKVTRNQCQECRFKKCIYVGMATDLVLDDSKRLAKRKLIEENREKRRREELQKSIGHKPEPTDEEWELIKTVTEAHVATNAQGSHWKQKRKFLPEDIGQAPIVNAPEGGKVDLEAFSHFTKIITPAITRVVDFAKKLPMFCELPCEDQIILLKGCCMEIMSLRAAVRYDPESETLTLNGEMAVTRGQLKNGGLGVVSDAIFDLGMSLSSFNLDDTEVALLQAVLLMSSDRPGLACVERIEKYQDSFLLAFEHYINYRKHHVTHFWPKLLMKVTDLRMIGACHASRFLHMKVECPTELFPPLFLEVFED
Chain of Peroxisome proliferator-activated receptor delta (Homo sapiens) (Q03181 whole entry, looked up): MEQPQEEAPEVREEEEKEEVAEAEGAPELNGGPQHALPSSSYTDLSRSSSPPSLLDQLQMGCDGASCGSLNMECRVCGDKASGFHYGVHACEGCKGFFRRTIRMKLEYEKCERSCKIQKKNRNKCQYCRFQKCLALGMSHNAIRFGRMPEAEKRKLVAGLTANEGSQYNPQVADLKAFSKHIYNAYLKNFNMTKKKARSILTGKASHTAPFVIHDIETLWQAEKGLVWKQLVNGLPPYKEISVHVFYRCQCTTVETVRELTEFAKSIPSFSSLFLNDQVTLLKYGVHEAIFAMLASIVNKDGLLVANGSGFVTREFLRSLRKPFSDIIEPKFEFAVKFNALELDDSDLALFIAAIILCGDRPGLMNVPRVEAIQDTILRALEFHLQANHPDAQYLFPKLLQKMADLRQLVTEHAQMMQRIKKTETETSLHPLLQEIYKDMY
Chain of Peroxisome proliferator-activated receptor gamma (Homo sapiens) (P37231 whole entry, looked up): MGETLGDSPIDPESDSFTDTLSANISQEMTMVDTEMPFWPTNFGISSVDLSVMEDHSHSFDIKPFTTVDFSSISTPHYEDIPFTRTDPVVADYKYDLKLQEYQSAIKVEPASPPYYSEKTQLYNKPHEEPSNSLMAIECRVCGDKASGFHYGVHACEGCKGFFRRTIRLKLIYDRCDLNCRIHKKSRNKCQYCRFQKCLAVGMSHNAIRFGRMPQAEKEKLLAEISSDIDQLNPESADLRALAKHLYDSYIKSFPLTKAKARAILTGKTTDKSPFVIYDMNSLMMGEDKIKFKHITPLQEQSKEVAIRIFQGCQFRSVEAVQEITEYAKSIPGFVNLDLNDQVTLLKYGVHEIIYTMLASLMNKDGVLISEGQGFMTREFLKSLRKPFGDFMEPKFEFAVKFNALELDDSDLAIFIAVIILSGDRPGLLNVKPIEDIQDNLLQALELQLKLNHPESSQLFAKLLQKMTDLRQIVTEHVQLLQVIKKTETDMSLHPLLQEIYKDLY

As to `CCn1cc(C(=O)O)c(=O)c2ccc(C)nc21`, the compound was classed as inactive in experiment [1], in [3], in [4] and in experiment [5]. Also, the Potency entry in [2] was “inactive”. Moreover, in [6], the max response is 14% and -13.8%.

With `CN(C)CCC(c1ccccc1)c1ccccn1` (stereo unspecified), the results for the max response in [7], in experiment [9] and in experiment [6] were 37.9%, -9.83% and -6.63%, respectively. Further, the result in experiment [8], in experiment [1], in experiment [3], in experiment [4], in experiment [10] and in [5] was inactive.

Consider `CCCCC1C(=O)N(c2ccccc2)N(c2ccccc2)C1=O`, for which the outcome in experiment [1], in [10] and in experiment [5] was inactive. In [2], the Potency result was “inactive”. Moreover, the max response in experiment [9] was 4.5% and 6.7%; in [6], 1.64% and -10.6%.

Consider `CC(=O)N[C@@H](CS)C(=O)O`, for which the max response in [7] is -4.28%; in experiment [9], -10.9%; in [6] it was -5.69%. The result in experiment [8], in experiment [1], in experiment [3], in [10] and in [5] was inactive.

As to `CC/C(=C(\c1ccccc1)c1ccc(OCCN(C)C)cc1)c1ccccc1`, the Potency entry in experiment [2] was “inactive”.

Consider `CC1=C(/C=C/C(C)=C/C=C/C(C)=C/C(=O)Nc2ccc(O)cc2)C(C)(C)CCC1`, for which the compound was called inactive in experiment [4].

Consider `O=C(O)Cc1cccc2ccccc12`, for which the max response was 10.6% and 0.107% in [7]; -5.32% and -9% in [9]; 4.01% and -7.8% in experiment [6]. The compound was called inactive in [8], in experiment [3], in experiment [4] and in [10]. Besides, in experiment [2], the Potency entry is “inactive”.

`CC(=O)O[C@]1(C(C)=O)CC[C@H]2[C@@H]3C=C(Cl)C4=CC(=O)[C@@H]5C[C@@H]5[C@]4(C)[C@H]3CC[C@@]21C`: the result in [3] and in experiment [5] was inactive.

With `O=C(O)c1cc(O)c2c(c1)C(=O)c1cccc(O)c1C2=O`, in experiment [5], the call was inactive.

As to `CC(C)OC(=O)C(C)(C)Oc1ccc(C(=O)c2ccc(Cl)cc2)cc1`, the results for the max response in experiment [7] and in experiment [6] were 43.3% and -14.5%, respectively. Further, the compound was called inactive in experiment [8], in [3], in [4] and in experiment [5].

As for `CCCNC(=O)NS(=O)(=O)c1ccc(Cl)cc1`, the max response in [7] was 8.72%; in experiment [9], 2.79% and 10.5%; in experiment [6] it was -1.39% and 4.27%. Besides, the compound was classed as inactive in [8], in [1], in experiment [3], in [4], in [10] and in experiment [5]. In addition, the Potency result in experiment [2] was “inactive”.

Take `O=c1c(-c2ccc(O)cc2)coc2cc(O)ccc12`: the max response is 40.9% and 70.8% in experiment [7]; 2.28% and 13.9% in experiment [6]. Besides, the call in experiment [8], in [1] and in experiment [5] was inactive. In addition, the Potency entry in experiment [2] is “inactive”.

As for `O=C(O)c1cc(-c2ccccc2)nc2ccccc12`, the max response in experiment [7] is 54.7%; in [9], 26.3%; in experiment [6], 9.45%. Further, the compound was classed as inactive in experiment [8], in experiment [4], in experiment [10] and in experiment [5]. Also, in experiment [2], the Potency entry is “inactive”.

Turning to `O=c1cc(-c2ccc(O)cc2)oc2cc(O)cc(O)c12`, in [2], the Potency is 44.7 µM (active). Also, the compound was classed as inactive in [5].

As to `CC(=O)c1ccc(S(=O)(=O)NC(=O)NC2CCCCC2)cc1`, the max response is 3.83% and 9.27% in [7]; 0.432% and 9.79% in experiment [9]; -6.48% and 24.9% in experiment [6]. Also, the compound was called inactive in experiment [8], in experiment [1], in experiment [3], in experiment [4], in [10] and in experiment [5]. In addition, the Potency result in experiment [2] is “inactive”.

As for `O=c1cc(-c2ccccc2)oc2cc(O)cc(O)c12`, the compound was called inactive in experiment [5].

Regarding `O=C1NC(=O)C(c2ccccc2)(c2ccccc2)N1`, the max response was -66.4% and 31.2% and 54.5% in experiment [7]; -1.34% and -8.57% and -15.1% in experiment [9]; -8.37% and -14.2% and -3.37% in [6]. The compound was classed as inactive in experiment [8], in experiment [1], in experiment [10] and in experiment [5]. Moreover, the Potency entry in [2] was “inactive”.

Take `O=c1c(O)c(-c2ccc(O)cc2)oc2cc(O)cc(O)c12`: the max response in experiment [7] was -17.2% and 39.5%; in [9] it was 23%. The compound was classed as inactive in experiment [8], in [10] and in experiment [5]. In addition, in experiment [2], the Potency result was “inactive”.

Regarding `O=c1[nH]cnc2c1ncn2[C@H]1CC[C@@H](CO)O1`, the max response was 45.2% in [7]; 0.954% and -9.72% in experiment [9]; -5.91% in experiment [6]. The result in [8], in experiment [1], in experiment [10] and in [5] was inactive.
